From PubChem
12-LOX inh = blocks human arachidonate 12S-lipoxygenase; 1.1% of 580,000 active; purified 12hLO, xylenol orange hydroperoxide absorbance; P18054; Potency, µM (series often up to 108 µM), inactives show top-dose activity change, negative = inhibition, usual class: inhibitors; further: potency means the concentration at half of the fitted maximal effect; on the % scale 0 is the no-effect control and ±100 the full control effect
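Purified human 12hLO at 150 nM in 25 mM Hepes, 0.01% Triton X-100, pH 7.0, preincubated 15 min at room temperature with compound. Reaction started with 40 uM arachidonic acid, 30 min at room temperature. Hydroperoxide measured by Fe-xylenol orange, 573/405 nm absorbance ratio.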
POLK inh = blocks human DNA polymerase kappa activity. purified Pol kappa, fluorescent DNA synthesis assay, 10 min. Potency, µM (top dose mostly 107 µM), for the others: top-dose activity, negative = inhibition, actives largely listed as inhibitors. Q9UBT6. 0.53% of 400,000 active; further: potency means the concentration at half of the fitted maximal effect; on the % scale 0 is the no-effect control and ±100 the full control effect
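Enzyme at 10 nM met test compounds for 15 min at room temperature. Substrate addition (50 nM final) began the reaction, which was monitored by fluorescence at 0 and 10 min.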
Pol iota inh = blocks human DNA polymerase iota activity; Pol iota fluorescent replication assay, 10 min; Potency, µM (highest dose often 115 µM), for inactives: at the highest dose activity, negative = inhibition, usual class: inhibitors; 1% of 390,000 active; further: potency means the concentration at half of the fitted maximal effect
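Pol iota at 10 nM preincubated 15 min with compounds at room temperature; reaction started with fluorescent substrate, 50 nM final. Fluorescence read kinetically at 0 and 10 min; buffer-only wells as negative control.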
PI5P4K alpha inh = PI5P4K alpha (human) kinase inhibition; P48426; PI5P4Kalpha enzyme, ADP-Glo luminescence, 60 min; active compounds read low; AID 652105; 1.2% of 330,000 active; max response, %; active means max response of -50% or lower; inconclusive means between -30% and -50%; inactive means -30% or higher; further: value at the top dose of about 77 µM; on the % scale 0 is the no-effect control and ±100 the full control effect
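Single end-point luminescence (ADP-Glo) quantified ADP from PI5P4Kalpha turnover; ATP 5 microM final, 1 h at RT, 0.1% CHAPS and 0.28 mM EGTA in HEPES pH 7.4.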
Pol eta inh = blocks human DNA polymerase eta activity; Q9Y253; recombinant Pol eta, fluorescent DNA replication assay; Potency, µM (doses to about 114 µM), for the others: top-dose activity change, negative = inhibition, hits mostly inhibitors; 1.2% of 390,000 active; AID 588591; further: potency means the concentration at half of the fitted maximal effect; on the % scale 0 is the no-effect control and ±100 the full control effect
Target sequence (Q9Y253 whole entry, looked up): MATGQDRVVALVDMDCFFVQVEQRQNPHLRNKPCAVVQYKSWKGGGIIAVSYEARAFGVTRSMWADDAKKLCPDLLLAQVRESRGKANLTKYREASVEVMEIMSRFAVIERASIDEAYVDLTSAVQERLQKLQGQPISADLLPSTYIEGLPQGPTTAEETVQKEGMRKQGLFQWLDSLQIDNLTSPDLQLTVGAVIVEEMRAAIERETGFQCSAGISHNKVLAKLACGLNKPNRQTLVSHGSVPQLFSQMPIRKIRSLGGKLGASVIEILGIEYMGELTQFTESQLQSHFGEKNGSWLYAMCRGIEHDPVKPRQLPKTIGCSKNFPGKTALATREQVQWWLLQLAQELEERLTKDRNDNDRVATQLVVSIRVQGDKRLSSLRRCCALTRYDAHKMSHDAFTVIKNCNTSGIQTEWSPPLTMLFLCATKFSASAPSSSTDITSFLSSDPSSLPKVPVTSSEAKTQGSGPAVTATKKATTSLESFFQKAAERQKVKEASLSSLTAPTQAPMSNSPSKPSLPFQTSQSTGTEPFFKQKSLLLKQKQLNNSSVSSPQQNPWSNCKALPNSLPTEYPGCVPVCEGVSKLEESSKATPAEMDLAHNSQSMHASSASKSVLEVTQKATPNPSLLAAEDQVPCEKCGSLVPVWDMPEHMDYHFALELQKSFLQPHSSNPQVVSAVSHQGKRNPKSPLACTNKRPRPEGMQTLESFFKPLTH
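Fluorescent replication assay: 50 nM final substrate added after a 15 min room-temperature compound preincubation with 10 nM enzyme. Signal taken at 0 min and again at 10 min.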
POLB inh = blocks human DNA polymerase beta activity; Potency, µM (highest dose often 114 µM), for inactives: at the highest dose activity change, negative = inhibition, actives largely listed as inhibitors; Pol beta primer extension/strand displacement, fluorescence kinetic; P06746; 1.3% of 340,000 active; further: potency means the concentration at half of the fitted maximal effect; on the % scale 0 is the no-effect control and ±100 the full control effect
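Kinetic readout of DNA synthesis with strand displacement by Pol beta. Compound and 10 nM enzyme sit 15 min at room temperature; 50 nM substrate starts the reaction, read immediately and at 10 min.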
The depositor's hits bear a star; u = inconclusive; x = not tested or not shown; ! = not active in a repeat; [ ] = remark or other dose. An excerpt weighted towards active compounds, which were near 2.9% of everything screened. Unless noted, the call rests on the fitted dose curve; in most records, active means well fitted inhibition curve with a large enough effect; inconclusive means small, poorly fitted or top-dose-only effect, or another doubt; inactive means no such curve, though single readings can be large or run the other way.

SMILES | 12-LOX inh | POLK inh | Pol iota inh | PI5P4K alpha inh | Pol eta inh | POLB inh
Cc1nc2ccccc2n(CC(=O)NCCN2CCN(c3cccc(Cl)c3)CC2)c1=O | 22.8% | x | x | x | x | x
c1nc(SSc2ncnc3nc[nH]c23)c2[nH]cnc2n1 | u | -5.3% | u | -80.4* | -11.0% | x
COc1ccc(-c2sc3ccc(N4CCOCC4)cc3c2C#CCO)cc1 | 20µM* | -3.3% | u | -10.8 | -9.3% | x
O=C(OCc1cc(=O)n2nc(C3CC3)sc2n1)c1ccc(F)cc1 | -10.4% | -13.1% | -9.0% | x | 6.9% | 25.6%
CSc1nsc2nc(=O)c(/C=C3\C=Nc4ccccc43)c(N)n12 | -0.3% | -0.1% | -20.2% | -56.5* | u | -1.9%
COc1cc(/C=N/NC(=O)CSc2ccccn2)ccc1O | 22.8% | -5.5% | -15.7% | -5.2 | -3.0% | u
N#C/C(=C\c1cc(Br)c(Br)o1)c1nc2ccccc2[nH]1 | 11.2µM* | x | x | x | x | x
O=c1c2ccc(F)cc2sn1-c1ccccc1 | 0.355µM* | x | x | -108.3* | -14.8% | x
CCc1ccc(Nc2n[n+](-c3ccccc3)c(-c3ccc(OCc4ccccc4)cc3)s2)cc1 | 22.4µM* | 5.1% | 10.9% | -15.0 | -13.2% | 23.9%
Cc1ccc(-n2sc3ccccc3c2=O)cc1 | 1.12µM* | -6.7% | -2.7% | -104.1* | -18.7% | 34.4%
NC(=O)c1c(NC(=O)C2COc3ccccc3O2)sc2c1CCN(Cc1ccccc1)C2 (centres undefined) | 365.9% | -10.4% | 84.7% | -2.0 | -5.8% | 1.6%
COc1ccc(-c2cc(C(F)(F)F)n3nc(C(=O)NCc4ccco4)cc3n2)cc1 | -2.1% | -12.6% | -1.9% | x | -9.3% | 3.5%
Cc1cccc(C(=O)Nc2cccc3cccnc23)c1C | 0.6% | x | x | x | x | x
CCN1/C(=C/C=C/C=C/C=C/c2sc3ccccc3[n+]2CC)Sc2ccccc21 | 39.8µM* | -2.0%[60.1 µM] | u | u | -15.9% | -9.7%
Oc1cccc(/C=N/N=C/c2cccc(O)c2O)c1O | 0.0% | 11.2µM* | u | -13.5 | 2.82µM* | 0.316µM*
CCCCn1c(-c2csc(CC)c2)n[nH]c1=S | 50.1µM* | -15.9% | 10.4% | -10.9 | -16.7% | -2.4%
Cc1nc(NS(=O)(=O)c2ccccc2)sc1NC(=O)Nc1ccccc1 | u | -14.9% | 3.1% | -3.8 | -1.3% | 4.7%
Oc1ccc(CN2CCCCC2)c2cccnc12 | u | -3.1% | -2.5% | x | 9.7% | 0.1%
Cc1ccccc1OCC(=O)NCC(=O)N/N=C/c1ccc(Br)o1 | -20.6% | -5.1% | -11.4% | -6.2 | 25.1µM* | u
N#CC1=C2SCN(C3CCCCC3)CN2C(=O)CC1c1ccc(Br)cc1 (centres undefined) | u | -29.4% | 20µM* | x | u | u
Cc1ccc(/C=C2/C(=N)N3N=C(CC(=O)N4CCCC4)SC3=NC2=O)cc1 | -19.5% | -6.0% | 0.7% | 1.9 | -4.8% | 7.7%
CC(C)c1ccc(/C=C(/CC(=O)O)c2nc3ccccc3s2)cc1 | -0.8% | x | x | x | x | x
Oc1ccc(NCc2ccccc2OCc2ccccc2)cc1 | 11.2µM*! | -10.8% | 7.08µM* | -19.2 | u | 4.9%
S=C(NCCc1ccccc1)Nc1ccc(Br)cc1 | 35.5µM* | -3.8% | 6.6% | 2.0 | -11.1% | -0.3%
COc1ccc(Cc2nnc(/C=C/c3cccc4ccccc34)o2)cc1 | 23.8% | x | x | x | x | x
SMILES | 12-LOX inh | POLK inh | Pol iota inh | PI5P4K alpha inh | Pol eta inh | POLB inh
COc1cc2oc(=O)c(CC(=O)NCCCN(C)C)c(C)c2cc1Cl | -4.8% | x | x | x | x | x
C/C(=N\NC(=S)N/N=C(\C)c1ccccc1)c1ccccc1 | -28.3% | x | x | x | x | x
O=C(N/N=C/c1ccccc1Cl)c1[nH]c2ccc(Br)cc2c1-c1ccccc1 | -8.8% | u | 79.4µM* | 6.4 | 50.1µM* | u
COc1ccc(/C=C2\SC(=S)N(C(Cc3ccccc3)C(=O)O)C2=O)cc1 (centres undefined) | 17.8µM* | -9.0% | -1.9% | 3.1 | 4.5% | -11.7%
CNC(=O)C1(N2CCC[C@H]2C(=O)N2CCC[C@@H]2COC)CCCCC1 | 22.4µM* | x | x | x | x | x
CCn1c(-c2ccc3ncccc3c2)n[nH]c1=S | u | -0.8% | 104.2% | u | -5.2% | 35.2%
Cc1nc2ccccc2nc1SCC(=O)NC(C)C | -5.5% | x | x | x | x | x
CC1CCN(C(=O)C[C@@H]2c3nc(NC(=O)c4ccc(F)cc4)sc3C[C@@H]3[C@](C)(CO)[C@H](O)CC[C@]32C)CC1 | 1.1% | x | x | x | x | x
CC(C)(C)C(=O)N1CCC(C(=O)Nc2ccc(S(=O)(=O)N3CCCC3)cc2)CC1 | 0.3% | x | x | x | x | x
CNC(=O)c1ccc2c(c1)OCC(=O)N2 | -56.5% | x | x | x | x | x
O=C(O)c1ccc(CN2C(=O)c3ccc(C(=O)O)cc3C2=O)cc1 | 0.0% | 3.9% | -5.3% | -58.0* | 5.1% | 20.2%
CCNc1nc(NCC)n2c(SCC(=O)Nc3cccc(F)c3)nnc2n1 | -16.3% | u | 44.7µM* | -9.4 | u | x
Cc1cc(N2C(=O)C(O)=C(C(=O)c3cc4ccccc4o3)C2c2cccc(Br)c2)no1 (centres undefined) | 44.7µM* | -1.8% | 11.8% | -53.0* | -19.3% | u
CCCN(CCC)CC1=C(C(=O)OCC)C(c2ccc(C)cc2)NC(=O)N1 (centres undefined) | 14.1µM* | x | x | x | x | x
CCc1c(C)sc(NC(=S)Nc2nc(C)cc(C)n2)c1C(=O)OC | 22.4µM* | 1.3% | 6.2% | -2.6 | -27.4% | 0.3%
Fc1ccc(/C=N/Nc2ccc(Cl)c(Cl)c2)cc1 | 2.24µM* | x | x | x | x | x
CCOc1ccc(NC(=O)/C=C/c2cccc3ccccc23)cc1 | 10.4% | x | x | x | x | x
CCOc1ccc(C2CC(c3ccccc3NS(=O)(=O)c3ccccc3)=NN2C(=O)CC)cc1 (centres undefined) | -15.8% | x | x | x | x | x
O=C1CCC2(C(=O)NCc3ccc(F)cc3)SCCN12 (centres undefined) | -24.6% | x | x | x | x | x
O=C(Nc1ccc2c(c1)CCC2)c1cc(F)c(F)cc1Cl | -25.9% | x | x | x | x | x
COc1ccc(C(=O)Nc2cccc(/C=C(\CCC(=O)O)c3nc4ccccc4s3)c2)cc1 | 0.0% | u | u | -55.7* | 56.2µM* | u
CCc1ccc(CNC(=O)c2cc3c(=O)n(Cc4cccs4)ccc3nc2C)cc1 | -24.9% | -19.2% | u | x | 10.7% | 50.1µM*
